# From PubChem BioAssay
# Sampled rows, rich in hits. Any-hit rate of the full collection: about 4.8%.
# ssDAF12 agonist – activators of S. stercoralis DAF-12 nuclear receptor; HEK293 ssDAF-12/GRIP1 lit1-tk-luc reporter, luminescence; % of 3 µM dafachronic acid response; activation, % at 6.8 µM; 1% of 370,000 active; AID 652126;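 active = activation above the mean over all tested compounds plus 3 SD, cut at about 0.9% in these data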;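 also: 0% = DMSO-only wells and 100% = 3 µM delta7-dafachronic acid wells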
# hgDAF-12 ag – agonists of H. glycines DAF-12 nuclear receptor; HEK293 GAL4-hgDAF12 UAS-luciferase reporter, agonist luminescence; normalized to butyrate control; AID 687014; 1.8% of 370,000 active; activation, % at 6.8 µM;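 active = activation above a cutoff set at the mean of all screened compounds plus 3 SD, cut at about 10% in these data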;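 also: 0% = DMSO wells and 100% = sodium butyrate wells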
# DAX1 inh-1 – blocks DAX1 repression of SF-1 activated StAR promoter | HEK293T StAR-luciferase reporter, SF-1/DAX-1 repression relief | inhibition, % at 6.8 µM | 1.1% of 370,000 active | AID 652010;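 active = inhibition above the mean over all tested compounds plus 3 SD, cut at about 3.6% in these data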;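 also: 0% = DAX-1 cells with DMSO and 100% = cells lacking DAX-1 with DMSO; higher inhibition means more luminescence from relief of DAX-1 repression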
# DAX1 inh-2 – inhibitors of human orphan nuclear receptor DAX1 (NR0B1). P51843. HEK293 Gal4-DAX1 luciferase reporter, luminescence. inhibition, % at 6.75 µM. 0.99% of 340,000 active. AID 504766;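 active = inhibition above the mean over all tested compounds plus 3 SD, cut at about 4.2% in these data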;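 also: 0% = DAX1-transfected cells with DMSO and 100% = empty-vector control cells with DMSO; inhibition shows as a rise in luminescence from relieved DAX1 repression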
# Target sequence (P51843 207-470 limits assumed): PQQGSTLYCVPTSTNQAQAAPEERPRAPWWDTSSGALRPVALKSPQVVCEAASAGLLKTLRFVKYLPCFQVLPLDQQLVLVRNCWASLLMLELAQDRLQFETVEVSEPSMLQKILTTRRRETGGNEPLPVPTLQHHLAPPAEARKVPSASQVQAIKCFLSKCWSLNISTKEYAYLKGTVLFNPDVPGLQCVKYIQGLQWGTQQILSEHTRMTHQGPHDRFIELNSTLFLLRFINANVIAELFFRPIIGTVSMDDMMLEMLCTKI
# hcDAF12 agonist – activators of H. contortus DAF-12 nuclear receptor | HEK293 hcDAF-12 lit1-tk-luc reporter, luminescence; 0% DMSO, 100% Δ7-dafachronic acid | activation, % at 6.8 µM | 1.4% of 370,000 active | AID 652067;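 active = activation above the mean of all tested compounds plus 3 SD, cut at about 5.5% in these data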;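 also: 100% = response to 3 µM Δ7-dafachronic acid high control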
# SMARCA2 act – activators of SMARCA2 function; 1% of 370,000 active; AID 652017; activation, % at 9.1 µM; MG213 cells, MMTV-luciferase reporter, dexamethasone, overnight; in the data active = activation above about 7.8%;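 also: 0% = vehicle wells and 100% = reference activator wells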
# LXR ag – activates human LXR-beta, counter-screen for hcDAF-12 agonists; shares compounds with hcDAF12 agonist; HEK293 Gal4-LXR tk-luc reporter, luminescence, 24 h; normalized: DMSO 0%, positive control 100%; activation, % at 6.8 µM; 3,400 tested, under 10 active;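 active = mean percent activation of the reporter above a cutoff set as the average over tested compounds plus their standard deviation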
# hcDAF12 conf – hcDAF-12 agonism, confirmation assay. shares compounds with hcDAF12 agonist. HEK293 hcDAF-12 lit1-tk-luc reporter, luminescence; % of Δ7-dafachronic acid response. activation, % at 6.8 µM. 61% of 3,400 active;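 active = mean activation across triplicate tests above the threshold derived from the earlier primary screen, cut at about 5.5% in these data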;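 also: 0% = DMSO only wells and 100% = 3 µM Δ7-dafachronic acid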
# * hit, by the source's call; . = not tested or not shown.
SMILES,ssDAF12 agonist,hgDAF-12 ag,DAX1 inh-1,DAX1 inh-2,hcDAF12 agonist,SMARCA2 act,LXR ag,hcDAF12 conf
Cc1ccc(C(=O)COC(=O)c2cccc(O)c2)s1,-0.6,1.1,0.8,-0.3,-0.2,4.7,.,.
CCN1CCN(/C=N/c2nc(C)cs2)CC1,-0.2,7.8,1.5,0.0,6.8*,-1.5,0.4,2.3
O=C(/C=C/Nc1ccc(Br)cc1F)c1ccccc1,-0.3,2.2,2.5,-1.5,4.8,3.4,.,.
CCOc1ccc(-n2nc3cc(C)c(N)cc3n2)cc1,1.8*,11.7*,2.5,4.0,7.5*,3.7,1.6,8.8*
O=C(NCCc1ccccc1)C1CCC(Cn2c(=O)c3ccccc3n(Cc3cccc(F)c3)c2=O)CC1 (stereo not given),-0.5,1.4,0.0,0.6,4.9,-1.2,.,.
N#CC1=C(N)C(C#N)(C#N)C2(C(=O)Nc3ccccc32)C2CCCC=C12 (stereo not given),-0.1,-1.5,1.1,-1.6,6.8*,-1.8,-0.4,0.9
Cc1ccc(NC(=O)c2ccc([N+](=O)[O-])o2)c(C)c1,-1.7,-4.0,-3.1,-1.1,-1.2,6.9,.,.
O=C(c1ccccc1)C1Oc2ccccc2C2CC(c3cccs3)=NN12 (stereo not given),-0.7,7.1,2.2,3.9,8.3*,2.7,-0.3,3.2
CC[N+](C)(CC)CCC/C(=N/O)C(O)(c1ccccc1)c1ccccc1,-1.3,-3.0,-0.2,.,-1.5,-6.8,.,.
O=C(CCC(=O)NCCCc1ccccc1)NCCCc1ccccc1,-1.3,2.2,-0.1,1.4,7.7*,-2.5,-0.2,-0.1
Cc1[nH]n(C(N)=S)c(=O)c1N=Nc1ccc2ccccc2c1,1.3*,12.6*,2.8,1.0,15.2*,3.9,0.8,9.0*
CCOC(=O)C(C)(C)Sc1nc2c(cnn2-c2ccc(C)cc2)c(=O)[nH]1,-1.1,1.7,0.0,-0.4,8.8*,-3.8,-0.4,0.4
Cc1ccc(NC(=O)N2CCN(Cc3ccc4c(c3)OCO4)CC2)cc1,-1.2,-2.4,0.9,-0.9,-0.1,-1.4,.,.
Cc1cc(-c2ccccc2)nc2oc(C(=O)NN)c(N)c12,1.2*,-1.0,-0.7,-0.5,6.6*,-5.0,-0.2,4.0
CCOC1=C2CN(S(=O)(=O)c3ccc(C)cc3)[C@H](c3ccccc3)C[C@H]2n2c(=O)n(-c3ccccc3)c(=O)n2C1,-0.8,1.4,-1.0,.,1.9,-5.1,.,.
Fc1ccc(Cn2ccc(-c3cnc(-c4ccccc4)s3)n2)cc1,-1.3,4.1,-0.6,0.1,1.5,-0.1,.,.
O=C(CN1CCN(c2ccc(F)cc2)CC1)N1CCC(Cc2ccccc2)CC1,-0.7,-1.9,-0.6,-0.5,-2.6,-2.5,.,.
NC(=O)CSc1nc(O)cc(=O)n1-c1ccccc1,-1.1,1.4,0.5,0.0,-0.5,-2.4,.,.
COc1ccc2[nH]cc(C(C)c3c[nH]c4ccccc34)c2c1 (stereo not given),-0.3,1.6,-1.2,.,3.8,-4.0,.,.
Cc1ccc(NC(=O)c2cnccn2)cc1S(=O)(=O)N(C)C,-1.1,-2.1,0.1,0.5,-0.2,2.7,.,.
CN(C)S(=O)(=O)c1cccc(C(=O)NCCNC(=O)c2cccc(S(=O)(=O)N(C)C)c2)c1,-1.1,-2.3,-0.4,-0.5,-0.7,-1.1,.,.
OCC1CCCN(C(=S)Nc2ccc(OC(F)F)cc2)C1 (stereo not given),-0.5,3.7,1.0,0.7,10.7*,-1.4,0.1,0.3
Cc1ccc(C(=O)Nc2ccncc2)c(Cl)c1,-1.4,1.6,-0.7,-2.1,-1.4,5.1,.,.
Cc1cccc(C(=O)NNC(=O)c2ccc(Cl)cc2)c1O,0.5,5.3,1.8,1.5,7.1*,3.1,0.3,5.9*
O=C(O)Cc1ccc(N=Nc2c(O)c(C(=O)O)cc3ccccc23)cc1,-0.1,10.1,0.4,0.7,6.8*,4.5,-0.4,0.6
SMILES,ssDAF12 agonist,hgDAF-12 ag,DAX1 inh-1,DAX1 inh-2,hcDAF12 agonist,SMARCA2 act,LXR ag,hcDAF12 conf
Cc1ccc2sc(-c3ccc(NC(=O)CCN4C(=O)c5ccccc5C4=O)cc3)nc2c1,0.8,8.8,2.3,.,10.0*,7.6,1.9,9.0*
Nc1nc(-c2ccccc2)ns1,0.5,4.3,1.7,1.4,6.9*,-3.5,0.1,6.1*
c1ccc(SCc2nc(-c3cccnc3)no2)cc1,0.5,8.4,0.3,2.4,7.3*,0.3,1.6,5.8*
N/C(=N\N=C\c1ccc(O)cc1)c1nonc1N,0.0,15.6*,3.6,2.9,7.9*,0.1,1.4,5.2
Cc1ccc(C(=O)/C=C/Nc2ccccn2)cc1,-2.0,-0.6,-0.9,-4.9,0.2,-1.4,.,.
O=C(Nc1nccc(-c2cccs2)n1)c1cccs1,0.5,6.6,0.3,2.6,7.1*,5.7,0.3,6.8*
Cc1ccc(S(=O)(=O)N/N=C\C=C\c2ccccc2)cc1,-0.9,2.6,1.0,-0.2,6.7*,-0.4,-0.2,-0.1
COc1ccc(/C=C2\C(=O)NC(=S)N2C(=O)c2ccc(C)cc2)cc1,-0.4,8.0,2.0,0.9,7.4*,0.9,-0.3,0.8
CCC(CC)C(=O)Nc1cccc(-c2nc3ccccc3o2)c1,-1.2,-3.1,0.0,-0.8,-2.8,-2.8,.,.
CN(C)S(=O)(=O)c1cccc(C(=O)N2CCN(Cc3ccccc3)CC2)c1,-1.0,-0.3,-0.6,1.0,-2.3,1.5,.,.
C/C(=N\NS(=O)(=O)c1ccc([N+](=O)[O-])cc1)c1c[nH]c2ccccc12,-0.3,1.4,-0.7,0.6,10.6*,4.2,-0.2,1.6
COc1ccc(C(=O)Nc2ccc(Br)cn2)cc1S(=O)(=O)N1CCOCC1,-1.5,1.0,-1.5,0.3,0.5,-1.2,.,.
N/C(=N\OC(=O)c1ccc(Cl)cc1[N+](=O)[O-])c1cccnc1,0.3,8.0,1.0,1.5,7.0*,5.1,0.3,6.4*
CCOC(=O)c1c(C)nc2sc3c(=O)n(-c4ccc(OC)cc4)cnc3c2c1-c1ccc(OC)cc1,-0.9,3.6,-0.3,-0.2,-0.1,-1.6,.,.
O=C(N/N=C/c1ccccc1OC(F)F)C1=COCCO1,-0.2,4.6,-0.1,-1.5,0.9,-1.8,.,.
CC(=O)N1N=C(c2ccc(C)cc2)CC1c1ccco1 (stereo not given),-0.7,2.4,0.3,0.0,1.8,-0.8,.,.
O=C(NC(=S)Nc1ccccc1N1CCCC1)c1ccc(F)cc1,-0.1,5.5,-0.2,-0.1,9.1*,-3.1,-0.3,3.2
